The record followed here is PubChem BioAssay (NCI).

The nature of experiment [1]: NCI Yeast Anticancer Drug Screen. Data for the rad50 strain (AID 155).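 Also: 0% = growth of vehicle-only cultures of the same strain.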 The following applies: S. cerevisiae rad50 strain growth inhibition, hits give high values. An outline of the steps: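 Compounds were tested on a yeast strain with an engineered DNA damage repair alteration; the reported value is growth inhibition normalised to vehicle treatment.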
Experiment [2] in a line: NCI Yeast Anticancer Drug Screen. Data for the mec2-1 strain (AID 157). Conditions: S. cerevisiae mec2-1 strain, hits give high values. An outline of the steps:
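Cells of the genetically defined mec2-1 yeast strain are incubated with test compound. Inhibition of growth is calculated against vehicle-treated controls.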

Experiment [3] can be described thus: NCI Yeast Anticancer Drug Screen. Data for the sgs1 mgt1 strain (AID 161).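 Also: 0% = growth of cultures given vehicle only.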 Conditions: S. cerevisiae sgs1 mgt1 strain, hits give high values. An outline of the steps: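 Genetically altered yeast, compound exposure, growth inhibition relative to vehicle.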
Experiment [4] in a line: NCI Yeast Anticancer Drug Screen. Data for the cln2 rad14 strain (AID 165).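 Also: 0% = growth equal to vehicle treated cultures.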 Conditions: S. cerevisiae cln2 rad14 strain, hits give high values. An outline of the steps:
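The screen exposed genetically defined yeast (cln2 rad14) to test compounds and scored growth inhibition relative to vehicle-treated controls.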

Experiment [5] in a line: NCI Yeast Anticancer Drug Screen. Data for the bub3 strain (AID 167). Conditions: S. cerevisiae bub3 mutant strain, hits give high values. An outline of the steps:
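Growth of a checkpoint-deficient yeast mutant is measured after compound exposure. Values represent inhibition relative to vehicle.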

Experiment [6] can be described thus: NCI Yeast Anticancer Drug Screen. Data for the mlh1 rad18 strain (AID 175). Conditions: S. cerevisiae mlh1 rad18 strain growth inhibition, hits give high values. An outline of the steps: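 Compound-treated yeast growth, normalised to vehicle controls. Strain bears defined DNA repair mutations.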
Where [7] appears, read: at 5.0 µM (retest, dose inferred, filed as 0.5).
The mark [8] stands for this setting: at 50.0 µM (retest, dose inferred, filed as 5.0).

The panel holds about 79,000 compounds, 15% with a hit somewhere; the sample as a whole holds those more often. A number with no mark means an inactive call. The source made the active and inactive calls. Rule as the data show it: active = growth inhibition above about 70%; inactive = the rest.

In the case of `CCN(CC)CCCC(C)Nc1cc(F)cc2cccnc12` (stereo not given), the growth inhibition was 10% in experiment [1] (setting [7]); 81% (active) in experiment [1] (setting [8]); 93.2% (active) in experiment [1] (at 50.0 µM); 4% in experiment [2] (setting [7]); 31% in experiment [2] (setting [8]); 63.2% in experiment [2] (at 50.0 µM). Further, the growth inhibition in experiment [3] (setting [7]) was 28%; in experiment [3] (setting [8]), 75% (active); in experiment [3] (at 50.0 µM), 88.8% (active); in experiment [4] (setting [7]), 10%; in experiment [4] (setting [8]) it was 30%; in experiment [4] (at 50.0 µM) it was 44.9%. For the same compound, the growth inhibition is 15% in experiment [5] (setting [7]); 41% in experiment [5] (setting [8]); 88.3% (active) in experiment [5] (at 50.0 µM); 20% in experiment [6] (setting [7]); 69% in experiment [6] (setting [8]); 85.9% (active) in experiment [6] (at 50.0 µM).

In the case of `COc1ccc(/C=N/n2c(C)nc3c(sc(=S)n3-c3ccccc3)c2=O)cc1`, the growth inhibition in experiment [1] (setting [7]) is 3%; in experiment [1] (setting [8]), -12%; in experiment [1] (at 50.0 µM) it was 13.6%; in experiment [2] (setting [7]), -3%; in experiment [2] (setting [8]) it was -6%; in experiment [2] (at 50.0 µM), 46.8%. Further, the growth inhibition in experiment [3] (setting [7]) was 3%; in experiment [3] (setting [8]) it was 23%; in experiment [3] (at 50.0 µM) it was 11.4%; in experiment [4] (setting [7]) it was -15%; in experiment [4] (setting [8]), 4%; in experiment [4] (at 50.0 µM), 8.15%. For the same compound, the growth inhibition in experiment [5] (setting [7]) is 12%; in experiment [5] (setting [8]), 29%; in experiment [5] (at 50.0 µM), 47.4%; in experiment [6] (setting [7]) it was 22%; in experiment [6] (setting [8]), -12%; in experiment [6] (at 50.0 µM) it was 10.8%.

Take `Cc1cc(N(CCOS(C)(=O)=O)CCOS(C)(=O)=O)ccc1C=Nc1cccc(Cl)c1`: the growth inhibition in experiment [1] (setting [7]) is 10%; in experiment [1] (setting [8]), 80% (active); in experiment [1] (at 50.0 µM) it was 90.3% (active); in experiment [2] (setting [7]) it was 44%; in experiment [2] (setting [8]) it was 56%; in experiment [2] (at 50.0 µM) it was 51.5%. The growth inhibition in experiment [3] (setting [7]) is 4%; in experiment [3] (setting [8]), 61%; in experiment [3] (at 50.0 µM) it was 70.8% (active); in experiment [4] (setting [7]), -3%; in experiment [4] (setting [8]), 57%; in experiment [4] (at 50.0 µM) it was 13.1%. In addition, the growth inhibition in experiment [5] (setting [7]) is 0%; in experiment [5] (setting [8]) it was 15%; in experiment [5] (at 50.0 µM) it was 29.7%; in experiment [6] (setting [7]), 24%; in experiment [6] (setting [8]) it was 92% (active); in experiment [6] (at 50.0 µM), 96.2% (active).

Turning to `O=C1c2ccccc2C(=O)[C@@]23O[C@@]12C1(Oc2cccc4cccc(c24)O1)[C@@H]1O[C@@H]1[C@@H]3O`, the growth inhibition is 79% (active) in experiment [1] (setting [7]); 98% (active) in experiment [1] (setting [8]); 88.1% (active) in experiment [1] (at 50.0 µM); 84% (active) in experiment [2] (setting [7]); 99% (active) in experiment [2] (setting [8]); 91% (active) in experiment [2] (at 50.0 µM). Also, the growth inhibition was 62% in experiment [3] (setting [7]); 99% (active) in experiment [3] (setting [8]); 91.2% (active) in experiment [3] (at 50.0 µM); 48% in experiment [4] (setting [7]); 98% (active) in experiment [4] (setting [8]); 88.7% (active) in experiment [4] (at 50.0 µM). Further, the growth inhibition in experiment [5] (setting [7]) was 56%; in experiment [5] (setting [8]) it was 99% (active); in experiment [5] (at 50.0 µM), 89.5% (active); in experiment [6] (setting [7]) it was 85% (active); in experiment [6] (setting [8]), 98% (active); in experiment [6] (at 50.0 µM) it was 84.9% (active).

Turning to `CCCCCCCCCCCCCCC(=O)OCC[N+](C)(C)C`, the growth inhibition is 33% in experiment [1] (setting [7]); 98% (active) in experiment [1] (setting [8]); 90.2% (active) in experiment [1] (at 50.0 µM); 24% in experiment [2] (setting [7]); 98% (active) in experiment [2] (setting [8]); 93% (active) in experiment [2] (at 50.0 µM). Also, the growth inhibition in experiment [3] (setting [7]) was 45%; in experiment [3] (setting [8]), 99% (active); in experiment [3] (at 50.0 µM), 92.8% (active); in experiment [4] (setting [7]), 33%; in experiment [4] (setting [8]), 98% (active); in experiment [4] (at 50.0 µM), 85.3% (active). In addition, the growth inhibition is 44% in experiment [5] (setting [7]); 99% (active) in experiment [5] (setting [8]); 91.8% (active) in experiment [5] (at 50.0 µM); 27% in experiment [6] (setting [7]); 97% (active) in experiment [6] (setting [8]); 91.2% (active) in experiment [6] (at 50.0 µM).
